In PubChem BioAssay AID2551 (National Center for Advancing Translational Sciences (NCATS), 2010) one finds Potency and activity change, negative = inhibition data, which are given here for 106 compounds.

The whole screen tested about 310,000 compounds, of which about 17,000 (5.5%) were called active. Entries that show only a call come without a potency. Not shown: some 11% with an inconclusive outcome. The sample as a whole holds a higher share of actives than the screen did. A number with no mark means an inactive call. Calls come from the whole dose curve; as a rule, active = well fitted inhibition curve with a large enough effect; inconclusive = small, poorly fitted or top-dose-only effect, or effect the other way; inactive = no such curve, though single readings can be large or run the other way.
Potency is the fitted concentration of half-maximal effect.

Sequence of Nuclear receptor ROR-gamma (Mus musculus) (P51450 whole entry, looked up, the tested form may be a part): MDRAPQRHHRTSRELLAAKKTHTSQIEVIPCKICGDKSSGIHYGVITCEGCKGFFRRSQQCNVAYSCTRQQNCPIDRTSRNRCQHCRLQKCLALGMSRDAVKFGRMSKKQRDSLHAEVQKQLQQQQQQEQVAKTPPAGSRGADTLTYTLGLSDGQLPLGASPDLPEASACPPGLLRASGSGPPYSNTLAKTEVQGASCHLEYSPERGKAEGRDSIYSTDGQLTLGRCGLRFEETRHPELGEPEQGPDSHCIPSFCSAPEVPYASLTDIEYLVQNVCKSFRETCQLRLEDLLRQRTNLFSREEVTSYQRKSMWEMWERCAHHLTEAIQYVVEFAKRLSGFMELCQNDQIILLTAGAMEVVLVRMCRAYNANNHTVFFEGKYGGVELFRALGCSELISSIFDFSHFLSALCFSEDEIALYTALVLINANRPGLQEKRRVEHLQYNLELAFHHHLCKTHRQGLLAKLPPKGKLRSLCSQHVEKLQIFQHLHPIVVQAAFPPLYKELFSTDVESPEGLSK

The target in this assay is Nuclear receptor ROR-gamma (Mus musculus) (UniProt P51450). Briefly: qHTS for inhibitors of ROR gamma transcriptional activity. Note: nearly all actives have a fitted effect of over 60% in size. As to conditions: Drosophila S2 Gal4-RORgamma UAS-luciferase reporter, 20 h; series mostly up to 53.6 µM. In short, it runs like this:
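Schneider cells (Drosophila), stable Gal4 DBD–ROR gamma + UAS-luc; 1 hr cmpd preincubation; Cu2+ induction 700 uM final; 20 hr ambient; luminescence.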
As to `CCOC(=O)c1ccc(NC(=O)CNC(=O)c2ccco2)cc1`, the Potency result was “inactive”.

On to `COc1cc(C(=O)NCCOC(=O)c2cccc(N(C)C)c2)cc(OC)c1OC`, for which the Potency entry is “inactive”.

Consider `Cn1nccc1NC(=O)Nc1ccc(OC(F)(F)F)cc1`, for which the Potency result is “inactive”.

On to `Cc1ccn2c(c1)nc(=O)c1cc(S(=O)(=O)N3CCC(C)CC3)ccc12`, for which the Potency entry is “inactive”.

Regarding `CCCOc1cccc(C(=O)Nc2ccccc2C(=O)N2CCN(C)CC2)c1`, the Potency result was “inactive”.

Take `COC(=O)Cc1ccc(OCC(=O)Nc2ccc(OC(F)(F)F)cc2)cc1`: the Potency entry is “inactive”.

Regarding `COc1ccc(/C=C/C2=CC(C)(C)NC(=S)N2)c(OC)c1`, the Potency is 1.26 µM (active).

As to `CCOc1ccc(-n2c(SCC(N)=O)nnc2-c2ccco2)cc1`, the Potency result is “inactive”.

As for `COc1ccc(-c2cn3ccc(C)cc3n2)cc1`, the Potency is 3.16 µM (active).

Take `COc1cccc(NC(=O)c2ccc(S(=O)(=O)N(C)C)cc2)c1`: the Potency result was “inactive”.

As for `O=C(CSCc1ccccc1)Nc1ccccc1`, the Potency result was “inactive”.

As to `O=C(OCc1ccc(Br)cc1)c1cccc(-c2nnc(-c3ccccc3)o2)c1`, the Potency entry is “inactive”.

`O=C(COc1ccc(Cl)cc1)NCCS(=O)(=O)N1CCN(c2ccc(F)cc2)CC1`: the Potency result was “inactive”.

As to `COc1ccc(NC(=S)SC)cc1OC`, the Potency was 20 µM (active).

`Cc1cc(Nc2ccccc2)nc(N)n1`: the Potency result is “inactive”.

With `CC(C)NC(=O)CCCn1c(=S)[nH]c2cc3c(cc2c1=O)OCO3`, the Potency result is “inactive”.

With `CN(C)c1ccc(/C=C/C(=O)c2ccc(O)cc2)cc1[N+](=O)[O-]`, the Potency is 1.41 µM (active).

For the compound `CCCc1ccc(OCC(=O)NNC(=S)NC(=O)c2ccco2)cc1`, the Potency was 12.6 µM (active).

Consider `CN(CC1CCCO1)S(=O)(=O)c1ccc(C(=O)Nc2ccc(F)cc2)cc1` (stereo unspecified), for which the Potency entry is “inactive”.

As to `COc1ccc(CCNC(=O)CCNS(=O)(=O)c2cc(Br)cnc2N)cc1OC`, the Potency result is “inactive”.

As to `S=c1[nH]nc(-c2ccncc2)n1/N=C/c1ccccc1Cl`, the Potency entry is “inactive”.

For the compound `Cc1ccc(S(=O)(=O)N2CCN(C(=O)CSc3cc(C)ccc3C)CC2)c(C)c1`, the Potency was 3.16 µM (active).

In the case of `O=C(COc1ccc([N+](=O)[O-])cc1)Nc1cccc(C(=O)Nc2ccccc2C(=O)O)c1`, the Potency result was “inactive”.

With `Cc1ccc(C)c(N2CCN(C(=O)CCCn3c(=O)c4cccn4c4cccnc43)CC2)c1`, the Potency result was “inactive”.

As to `COC(=O)c1ccccc1NC(=O)c1ccccc1NS(C)(=O)=O`, the Potency entry was “inactive”.

Regarding `COCC1CCN(C(=O)C2CCC(=O)N(CC3CCCCC3)C2)CC1` (stereo unspecified), the Potency result is “inactive”.

For the compound `O=C(Nc1ccccc1Cl)Nc1cccc2cccnc12`, the Potency entry was “inactive”.

Turning to `CCOC(=O)c1c(C)[nH]c2c1-c1ccccc1C(=O)C2=O`, the Potency was 3.55 µM (active).

`Nc1nc(C23CC4CC(CC(C4)C2)C3)cs1`: the Potency result is “inactive”.

Consider `COc1ccc(C(=O)C2CCCN(C(=O)c3cc(C)on3)C2)cc1F` (stereo unspecified), for which the Potency entry is “inactive”.

For the compound `COc1cccc(/C=N/NC(=O)c2cccc([N+](=O)[O-])c2)c1OS(=O)(=O)c1ccc(C)cc1`, the Potency result was “inactive”.

On to `CCOc1ccc(NC(=O)C(C)N2C(=O)c3ccccc3C2=O)cc1` (stereo unspecified), for which the Potency result was “inactive”.

With `CSCc1nnc(NC(=O)c2ccc(S(=O)(=O)N3CCCCC3C)cc2)o1` (stereo unspecified), the Potency was 1 µM (active).

For `COc1ccc(C)cc1Nc1n[n+](-c2ccccc2)c(-c2cccc(Cl)c2Cl)s1`, the Potency was 6.31 µM (active).

On to `CC(=O)OCC(=O)[C@@]1(O)CC[C@@H]2[C@H]3CCC4=CC(=O)C=C[C@]4(C)[C@]3(F)[C@@H](O)C[C@@]21C`, for which the activity change, negative = inhibition is -4.5% [at 2.98 µM].

With `CC(C)/C=N/NC(=O)c1cc(Br)ccc1O`, the Potency was 10 µM (active).

With `CCSc1ncc(Cl)c(C(=O)Nc2cc(C)ccc2C)n1`, the Potency result was “inactive”.

Consider `Cc1cc(C)c2nc(SCC(=O)N(C)C3CCS(=O)(=O)C3)cc(C)c2c1` (stereo unspecified), for which the Potency result is “inactive”.

Consider `CCCCNC(=O)N(O)C1N(/N=C/c2ccccc2O)C(=S)SC1(C)C` (stereo unspecified), for which the Potency was 11.2 µM (active).

As to `O=c1cc(-c2ccc(O)cc2)oc2c(-c3cc(-c4cc(=O)c5c(O)cc(O)cc5o4)ccc3O)c(O)ccc12`, the Potency entry is “inactive”.

As to `CC(=O)Nc1ccc(N2C(=O)C3C4C=CC(CC4)C3C2=O)cc1` (stereo unspecified), the Potency entry is “inactive”.

Turning to `COC(=O)[C@]1(S(=O)(=O)c2ccccc2)C[C@@H]2ON=C(c3ccc(OC)cc3)[C@@H]2C1`, the Potency result was “inactive”.

On to `COc1ccc(/C=C2/C(=O)N(c3ccccc3)N=C2C)c(OC)c1`, for which the Potency entry is “inactive”.

For `COc1cc(C(=O)NCC2(c3ccccc3)CCCC2)ccc1OC(C)C`, the Potency entry was “inactive”.

As to `COc1ccc(/C=N/NC(=O)c2ccccc2)cc1OS(=O)(=O)c1ccccc1`, the Potency entry is “inactive”.

In the case of `CCOC(=O)N1CCN(Cc2nc(N)nc(Nc3ccc(C)cc3)n2)CC1`, the Potency result is “inactive”.

Consider `Cc1ccc(-n2nc3c(c2NC(=O)c2ccc4c(c2)OCO4)CSC3)c(C)c1`, for which the Potency result was “inactive”.

For `Cc1ccc2nc(-c3ccc(NC(=O)c4cccnc4)cc3)oc2c1`, the Potency was 20 µM (active).

In the case of `COc1ccc(C(=O)Nc2cccnc2)cc1C(=O)Nc1cccnc1`, the Potency result was “inactive”.

Turning to `C=C1CCN(C(CC(C)C)C(=O)N2CCOCC2)S(=O)(=O)c2ccccc21` (stereo unspecified), the Potency result was “inactive”.

As to `O=C(COC(=O)/C=C/c1cccs1)NC1CCCCC1`, the Potency entry is “inactive”.

As for `CCOC(=O)c1c(-c2ccccc2)oc2cc(Br)c(O)c(C=O)c12`, the Potency entry is “inactive”.

As for `Cc1ccccc1N1CCN(C2CCCN(C(=O)c3cn4c(C)cccc4n3)C2)CC1` (stereo unspecified), the Potency result was “inactive”.

As to `CC(C)CC(=O)N1CCN(Cc2cccc(Cl)c2)CC1`, the Potency entry was “inactive”.

In the case of `COc1ccc(CNC(=O)C(c2ccc(O)cc2)N(Cc2ccco2)C(=O)c2snc(C(N)=O)c2N)cc1` (stereo unspecified), the Potency result was “inactive”.

For `CCN(CC(=O)Nc1ccc(Cl)c(S(=O)(=O)N(C)C)c1)Cc1nc2ccccc2c(=O)[nH]1`, the Potency is 12.6 µM (active).

Take `C=CCn1c(=O)c(C(=O)NCc2ccc3c(c2)OCO3)c(O)c2ccccc21`: the Potency result is “inactive”.

Turning to `Cc1ccc2c(c1)N(CC(=O)N1CCCC(C)C1)C(=O)CO2` (stereo unspecified), the Potency entry is “inactive”.

As for `CCN1C(=O)c2cccc3c(S(=O)(=O)Nc4ccccc4O)ccc1c23`, the Potency result was “inactive”.

For `Fc1ccccc1Cn1cnc(NC(=S)NCCc2ccccc2)n1`, the Potency entry is “inactive”.

For `Cc1ccc(F)cc1NC(=O)c1ccc2c(c1)OCO2`, the Potency result is “inactive”.

On to `O=C(OCC(=O)N1CCN(C(=O)c2ccco2)CC1)c1cccc(O)c1`, for which the Potency result was “inactive”.

As to `COCCn1cnc2c1c(=O)n(CC(=O)NN)c(=O)n2Cc1ccccc1`, the Potency entry is “inactive”.

For the compound `CN(C)S(=O)(=O)c1cc(NC(=O)CN2C(=O)NC3(CCCc4ccccc43)C2=O)ccc1Cl` (stereo unspecified), the Potency entry is “inactive”.

On to `C=CCOc1cccc(CNn2cn[nH]c2=S)c1`, for which the Potency was 10 µM (active).

`CCC(C(=O)NC1CCCCC1)N(C(=O)c1snc(C(N)=O)c1N)c1ccc(OC)cc1OC` (stereo unspecified): the Potency result was “inactive”.

For the compound `CC(C)[C@H](NC(=O)N1CC(=O)Nc2ccccc21)C(=O)N[C@@H](Cc1c[nH]c2ccccc12)C(=O)O`, the Potency result is “inactive”.

In the case of `COc1ccc(CNC(=O)C2CCN(S(=O)(=O)c3ccc(SC)cc3)CC2)cc1`, the Potency entry was “inactive”.

On to `N#CC1=C(N)C(C#N)(C#N)[C@H](c2ccsc2)[C@H]2COCC=C12`, for which the Potency was 17.8 µM (active).

In the case of `CC(C)CC(=O)Nc1ccc(Cc2ccncc2)cc1`, the Potency entry is “inactive”.

Regarding `O=C(N/N=C/c1ccc([N+](=O)[O-])cc1)c1c[nH]c2ccccc12`, the Potency result was “inactive”.

Take `COc1ccc2[nH]c(=O)c(CN(Cc3cccnc3)S(=O)(=O)c3ccccc3F)cc2c1`: the Potency entry is “inactive”.

Regarding `COC(=O)CN1C(=O)[C@H]2[C@@H](/C=C/c3ccccc3)N3C(=O)CN(CC4CC4)C(=O)[C@@]3(Cc3ccccc3)[C@H]2C1=O`, the Potency result was “inactive”.

For `COc1ccccc1NC(=S)N1CCC(NC(=O)C23CC4CC(CC(C4)C2)C3)CC1`, the Potency entry was “inactive”.

Regarding `COc1ccccc1NC(=O)c1ccc(C)s1`, the Potency entry is “inactive”.

Regarding `CCCC(=O)N(CCc1ccccc1)Cc1nc2ccccc2c(=O)[nH]1`, the Potency entry is “inactive”.

Take `CC1=CC(C)(C)Nc2ccc(OC(=O)CN3C(=O)C4CCCCC4C3=O)cc21` (stereo unspecified): the Potency was 4.47 µM (active).

`C=C1C(=O)C23C(O)C1CCC2[C@]12COC3(O)C(O)C1C(C)(C)CC[C@H]2O` (stereo partly specified): the Potency was 0.708 µM (active).

In the case of `O=C(Nc1nnc(-c2ccc(Cl)cc2)o1)c1ccccc1Br`, the Potency was 2.51 µM (active).

Consider `CCc1ccc(N(CC(=O)NCc2cccnc2)S(=O)(=O)c2ccccc2)cc1`, for which the Potency was 14.1 µM (active).

For `O=C(NCCc1ccccc1)C1CC1`, the Potency entry was “inactive”.

For `CC(=O)NC(Cc1c[nH]c2ccccc12)C(=O)NCCc1ccccc1` (stereo unspecified), the activity change, negative = inhibition was 6.43% [at 1.91 µM].

For the compound `O=C(CCc1ccccc1)NCc1cccnc1`, the Potency result is “inactive”.

Consider `CCOC(=O)C1=C(NC(=S)NC(=O)c2ccccc2)c2ccccc2CC1(C)C`, for which the Potency was 4.47 µM (active).

For the compound `CCCCNC(=O)c1ccc(-n2c(=S)[nH]c3ccccc3c2=O)cc1`, the Potency result is “inactive”.

As to `O=S(=O)(NC1CC1)c1ccc(Cl)cc1`, the activity change, negative = inhibition was 30.8% [at 1.91 µM].

Turning to `CCOC(=O)c1c(-c2ccc(C)cc2)csc1/N=C(\C)C1=C(O)c2ccccc2C1=O`, the Potency result was “inactive”.

With `Cc1cccc([C@@H]2[C@@H]3C(=O)N(C)C(=O)[C@@H]3[C@@H]3C(=O)Nc4ccccc4C(=O)N23)c1`, the Potency result was “inactive”.

`O=S(=O)(c1ccc(Cl)s1)N1CCC2(CC1)OCCO2`: the Potency entry was “inactive”.

For `CNC(=S)N/N=C/c1ccc(N2CCOCC2)s1`, the Potency is 1.26 µM (active).

Regarding `O=C(c1ccccc1F)N(Cc1ccccc1)Cc1ccccc1`, the Potency entry was “inactive”.

Consider `COc1ccc(/C=N/NC(=O)Nc2ccc3nsnc3c2)c(OC)c1`, for which the Potency result was “inactive”.

`COc1cccc2cc(C(N)=O)/c(=N\NC(=O)c3ccccc3)oc12`: the Potency is 7.08 µM (active).

As to `O=C(CN(CC1CCCO1)C(=O)CNS(=O)(=O)c1ccc(Cl)cc1)NCc1ccccc1` (stereo unspecified), the Potency result was “inactive”.

Regarding `CCOC(=O)C1(CCOC)CCN(Cc2cc3ccccc3s2)CC1`, the Potency entry is “inactive”.

For `Cc1ccc(Cn2c(C)c3cnn(CC(=O)NCc4ccccn4)c(=O)c3c2C)cc1`, the Potency result is “inactive”.

As for `CC(=O)Nc1ccc(S(=O)(=O)Nc2cc(C)cn(Cc3ccc(C)cc3)c2=O)cc1`, the Potency result was “inactive”.

For the compound `Cc1c2cnn(CC(=O)NCc3ccccn3)c(=O)c2c(C)n1Cc1ccc(Cl)cc1`, the Potency entry was “inactive”.

With `C=CCn1c(=O)c(C(=O)Nc2ncccc2O)c(O)c2ccccc21`, the Potency result was “inactive”.

With `O=C(NCc1ccccc1)c1onc(CSc2nc3ccccc3[nH]2)c1C(=O)NCc1ccccc1`, the Potency entry was “inactive”.

`COCCN(C(=O)CCC(=O)Nc1nccs1)C(C(=O)NCCC(C)C)c1ccc(F)cc1` (stereo unspecified): the Potency entry is “inactive”.

On to `CC(=O)N1c2ccc(S(=O)(=O)NCCC(=O)N(C)C3CCCCC3)cc2CC1C` (stereo unspecified), for which the Potency result was “inactive”.

For the compound `COC(=O)N/N=C/c1ccc(/C=N/NC(=O)OC)cc1`, the Potency result is “inactive”.

In the case of `Cc1ccc(N(C(=O)CNC(=O)c2ccco2)C(C(=O)NC2CCCC2)c2ccncc2)cc1` (stereo unspecified), the Potency result is “inactive”.

For the compound `COc1ccc(C2=NN(c3nc4ccccc4s3)C(=O)C2)cc1`, the Potency was 5.62 µM (active).

Turning to `Cc1ccccc1NC(=O)CSc1ccc2nnc(-c3ccccn3)n2n1`, the Potency entry is “inactive”.
